Assay results: PubChem BioAssay (Tox21)
Records with an inconclusive call do not appear. Entries that show only a call come without a potency. Unmarked numbers belong to inactive results. Activity calls are given as the source filed them. The call rests on the fitted dose curve.

test: p53 small molecule agonists, cell-based qHTS assay with rat liver microsomes (AID 1963578); details: HCT-116 p53RE-bla, beta-lactamase ratio, 16 h; series mostly up to 66 µM
From the text: U.S. Tox21 Program National Center for Advancing Translational Sciences [NCATS] Division of Preclinical Innovation [DPI] U.S. Environmental Protection Agency [EPA] National Institutes of Environmental Health Sciences [NIEHS] National Toxicology Program [NTP] U.S. Food and Drug Administration [FDA] Tox21 Assay Overview: p53, a tumor suppressor protein, is activated following cellular insult, including DNA damage and other cellular stresses. The activation of p53 regulates cell fate by inducing DNA repair, cell cycle arrest, apoptosis, or cellular senescence. The activation of p53, therefore, is a good indicator of DNA damage and other cellular stresses. […] The activation of the reporter gene under culture conditions can be detected by fluorescence intensity. This cell line was used to screen the Tox21 10K compound library in the condition of presence of rat liver microsomes and to identify agonists that activate the p53 signaling pathway after in vitro metabolic activation (Ooka et al., Archive of Toxicology 96:1975-1987, 2022).
Tox21 Assay Protocol Summary: The p53RE-bla cells were dispensed at 4,000cells/3ul/well in 1536-well black-clear bottom plates. After the assay plates were incubated at 37 C, 5% CO2 incubator for 5 hours, 23 nL of compounds dissolved in DMSO, positive controls or DMSO only was transferred to the assay plate. Following compound addition, 3 uL of rat liver microsomes (Molecular Toxicology, Boone, NC) at final concentration of 0.5 mg/mL and 1uL of Beta-Nicotinamide adenine dinucleotide 2-phosphate (NADPH) at final concentration of 0.5 mg/mL were transferred to the assay plate. The plates were incubated at 37 C for 16 hours. 1 uL of LiveBLAzer detection mixture was added to each well and the plates were incubated at room temperature in the dark for 2 h.

Compound | Potency | activation
C#CC(C)(O)CC(C)C (stereo not given) | inactive | –
CCN(Cc1cccc(S(=O)(=O)O)c1)c1ccccc1 | inactive | –
C[Si]1(C)O[Si](C)(C)O[Si](C)(C)O[Si](C)(C)O[Si](C)(C)O1 | inactive | –
CC1(C)[C@H]2CC[C@](C)(C2)[C@H]1O | inactive | –
Cc1ccc(C(C)c2ccc(C)c(C)c2)cc1C | inactive | –
C[N+](C)(C)CC[N+]1(C)Cc2c(Cl)c(Cl)c(Cl)c(Cl)c2C1 | inactive | –
CO[Si](C)(C)OC | inactive | –
CC#N | inactive | –
C=CCOC(=O)CCCCCC | inactive | –
CCN(CC)CCN | inactive | –
CCC(C)SSC(C)CC (stereo not given) | inactive | –
O=[N+]([O-])c1ccccc1Nc1ccccc1 | inactive | –
Cc1ccccc1S(N)(=O)=O | inactive | –
O=C(OC(=O)c1ccccc1)c1ccccc1 | inactive | –
O=C1NC(c2ccccc2)(c2ccccc2)C(=O)N1COP(=O)(O)O | inactive | –
CCN1CCC[C@H]1CNC(=O)c1c(O)c(Cl)cc(Cl)c1OC | inactive | –
CC/C=C\CCOC(=O)CC | inactive | –
COc1ccccc1C=O | inactive | –
CC(O)C(CO)C(C)O (stereo not given) | inactive | –
CCOC(=O)c1ccccc1C | inactive | –

Compound | Potency | activation
C[N+](C)(C)CC(O)CCl (stereo not given) | inactive | –
O=C(O)C1CCC(C(=O)O)CC1 (stereo not given) | inactive | –
CN(C)Cc1ccccc1O | inactive | –
NC(=O)c1ncn([C@@H]2O[C@H](CO)[C@@H](O)[C@H]2O)c1O | inactive | –
CCCCCCCCCC(C)=O | inactive | –
COc1cc(C)c(Cc2cnc(N)nc2N)cc1OC | inactive | –
NC(=O)c1ccc([N+](=O)[O-])cc1 | inactive | –
CCOCCOCCOCCO | inactive | –
C=C(C)[C@@H]1CCC2=CCC[C@@H](C)[C@]2(C)C1 | inactive | –
C[Si](C)O[Si](C)(C)O[Si](C)(C)O[Si](C)C | inactive | –
O=C(O)[C@@H]1[C@H]2C[C@H]3c4[nH]c5ccccc5c4CCN3C[C@@H]2CC[C@@H]1O | inactive | –
O=C(O)CCCCCC(=O)O | inactive | –
c1c[nH]cn1 | inactive | –
CC(C)(C)OCC1CO1 (stereo not given) | inactive | –
Cc1ccc(N(C)C)cc1 | inactive | –
O=c1c(-c2ccc(O)cc2)coc2cc(O)ccc12 | inactive | –
CCCN1CCCC[C@H]1C(=O)Nc1c(C)cccc1C | inactive | –
C=CCCCCCCCCCCC | – | -3.89% [at 5.99 µM]
CC(C)CCCCCOC(=O)CCS | inactive | –
N#[N+]c1ccc2c(S(=O)(=O)[O-])cccc2c1O | inactive | –
